From PubChem BioAssay AID485364 (National Center for Advancing Translational Sciences (NCATS), 2010)
The campaign covered roughly 360,000 compounds. About 11,000 (3.1%) were called active. Inconclusive results (about 4%) are left out. The sample as a whole holds a higher share of actives than the screen did. Values without a mark were called inactive. Calls come from the whole dose curve; as a rule, active = well fitted inhibition curve with a large enough effect; inconclusive = small, poorly fitted or top-dose-only effect; inactive = no such curve, though single readings can be large or run the other way.

biological target: Schistosoma mansoni thioredoxin glutathione reductase (TGR) (UniProt Q962Y6); assay: qHTS Assay for the Inhibitors of Schistosoma Mansoni Peroxiredoxins; details: purified TGR, DTNB reduction, TNB absorbance 405 nm; series mostly up to 114 µM; activity change, negative = inhibition: at the top concentration; note: nearly all actives have a fitted effect of over 60% in size
Summary of the method: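 TGR 20 nM + NADPH 100 uM (dispensed conc.), cpd preinc 15 min RT; start with NADPH (500 uM addition) then DTNB (15 mM addition). Kinetic TNB absorbance, 405 nm filter. Four-parameter Hill fit across titration.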
% is set by controls: 0 for no effect and ±100 for the full control effect; potency is the fitted concentration of half-maximal effect.

Row | Compound | activity change, negative = inhibition | Potency
1 | O=C(O)c1cc(Cl)c(Cl)cc1C(=O)Nc1cccc2ncccc12 | 2.58% | 
2 | CCOC(=O)C1CCN(c2csc3ccc(C)cc3c2=O)CC1 | -5.6% | 
3 | COc1ccc(C(=O)c2oc3ccc(Br)cc3c2NC(C)=O)cc1 | 13.6% | 
4 | COC(=O)c1ccc(COc2ccc(C#N)cc2)o1 | -7.11% | 
5 | COc1ccccc1CNC(=O)c1ccccc1NC(=O)c1nsc2ccccc12 | 0.625% | 
6 | CCc1ccc(Nc2ncc3c(n2)CC(c2ccco2)CC3=O)cc1 (stereo unspecified) |  | 39.8 µM (active)
7 | CC1CCCN(Cc2nc3c(c(=O)n(C)c(=O)n3C)n2CC(=O)c2ccccc2)C1 (stereo unspecified) | -0.23% | 
8 | CCN(C(=O)Cn1cnc2sc(C)c(S(=O)(=O)N3CCN(c4ncccn4)CC3)c2c1=O)c1ccccc1F | 3.71% | 
9 | COC(=O)c1ccc(OC)c(Cn2c(=O)n(Cc3ccccc3)c(=O)c3c2c2cc(OC)ccc2n3C)c1 | -8.64% | 
10 | CCCC12CN3CC(CCC)(CN(C1)C3c1c[nH]c3ccc(OC)cc13)C2=O (stereo unspecified) | 34.3% | 
11 | CCCC(=O)NC(=S)Nc1ccc(CN2CCOCC2)cc1 | 0% | 
12 | CCOC(=O)C1CCCN(C(=O)c2ccc(-n3ccc4ccccc43)s2)C1 (stereo unspecified) | 9.63% | 
13 | Cn1c(=O)n(Cc2c(F)cccc2Cl)c(=O)c2c1nc1n2CCN1c1ccc(F)cc1 | 12.7% | 
14 | CC1CC(C)CN(CC(=O)Nc2ccc(S(N)(=O)=O)cc2)C1 (stereo unspecified) | -6.12% | 
15 | CCOC(=O)Cn1c(=O)n(-c2ccccc2OC)c2nc(-c3cccc(F)c3)nc(C(N)=O)c21 | 0.122% | 
16 | COc1cc(NC(=O)c2nc3ccccc3nc2C)cc(OC)c1OC | -0.972% | 
17 | O=C(O)CC1=C(Nc2ccccc2)C(=O)N(c2ccccc2)C1c1ccc(Cl)cc1 (stereo unspecified) |  | 39.8 µM (active)
18 | NS(=O)(=O)c1ccc(NC(=O)COc2ccc(S(=O)(=O)NC3CCCCC3)cc2)cc1 | 4.88% | 
19 | C=C(C)Cn1c(SCC(=O)NCc2ccco2)nc2sc3c(c2c1=O)CCC3 |  | 44.7 µM (active)
20 | CCC(=O)Nc1c(C(=O)N2CCN(c3ccc(F)cc3)CC2)oc2ccccc12 | -2.54% | 
21 | COc1ccc(C(CNC(=O)c2ccc(S(=O)(=O)Nc3ccccc3F)cc2)N(C)C)cc1 (stereo unspecified) | 0% | 

Row | Compound | activity change, negative = inhibition | Potency
22 | Cc1c(C(=O)Nc2cccc(Cl)c2)oc2ccc(S(=O)(=O)N3CCOCC3)cc12 | 1.77% | 
23 | CCOC(=O)c1c(C(C#N)C#N)cc(C)nc1C | 2.77% | 
24 | O=S(=O)(c1ccccc1)c1nc(Cc2ccccc2)oc1N1CCOCC1 |  | 2 µM (active)
25 | CN(C)S(=O)(=O)c1ccc(NC(=O)N2CCOCC2)cc1 | 9.09% | 
26 | CCn1c(C)c(C)c2cc(C(=O)NCCc3cc(OC)ccc3OC)ccc21 | 5.8% | 
27 | CCOC(=O)C1CCN(c2ncnc3c2c(-c2ccccc2)cn3-c2cccc(C)c2)CC1 | 14.4% | 
28 | CC(OC(=O)c1ccc2noc(-c3ccccc3)c2c1)C(N)=O (stereo unspecified) |  | 35.5 µM (active)
29 | COC(=O)c1sccc1NN1C(=O)c2ccccc2C1=O | -0.191% | 
30 | CCCn1c2ccccc2c2cnn(CC(=O)N(CC)c3cc(C)ccc3C)c(=O)c21 | 3.15% | 
31 | COc1ccc(S(=O)(=O)N2CCC(C(=O)N3CCOCC3)CC2)cc1OC |  | 79.4 µM (active)
32 | O=C(CCCN1C(=O)/C(=C/c2cccs2)SC1=S)Nc1ccc(O)cc1 | -9.78% | 
33 | O=C(NC1CCCCC1)C1c2ccccc2C(=O)N1Cc1ccco1 (stereo unspecified) |  | 39.8 µM (active)
34 | CCOc1ccc(OCC)c(NC(=O)CN(c2ccc(C)cc2)S(=O)(=O)c2c(C)n[nH]c2C)c1 | 10.6% | 
35 | Cc1cc(C)cc(-n2c(SCC(=O)NCC3CCCO3)nc3c([nH]c4ccccc43)c2=O)c1 (stereo unspecified) | 4.33% | 
36 | COc1ccc(OC)c(NC(=O)CSc2nc3ccccc3nc2N2CCCCC2)c1 | 8.33% | 
37 | Cc1oc(-c2ccccc2)nc1Cn1c(SCc2cccc(C(F)(F)F)c2)nc2cccnc21 | 9.82% | 
38 | Cc1c(C(=O)O)cccc1-n1c(C)cc(/C=C2\C(=O)NC(=O)N(c3ccc4c(c3)OCO4)C2=O)c1C |  | 14.1 µM (active)
39 | CC1(C)N=C(SCc2ccccc2Cl)c2ccccc2N1 | -1.4% | 
40 | CCN(CC)P(=O)(/C(Cl)=C\Nc1c(C)n(C)n(-c2ccccc2)c1=O)N(CC)CC |  | 89.1 µM (active)
41 | COc1ccc(C(=O)COC(=O)CCCC(=O)Nc2cc(C(F)(F)F)ccc2Cl)cc1 | -11.9% | 
42 | NC(=O)CSc1c[nH]c2ccccc12 | -1.35% | 

Row | Compound | activity change, negative = inhibition | Potency
43 | Cc1ccc(C)c(Oc2c(C(F)(F)F)oc3c(CN4CCN(C)CC4)c(O)ccc3c2=O)c1 | -12.3% | 
44 | COc1ccc2c(CNCCc3ccccc3C)c(C(=O)O)n(Cc3ccccc3C)c2c1 | -2.09% | 
45 | CCOc1ccc(OCC)c(NC(=O)c2c(C)nn(-c3ccccc3)c2-n2cccc2)c1 | -1.29% | 
46 | O=C(NCc1ccccn1)c1ccc2nc(-c3ccco3)c(-c3ccco3)nc2c1 |  | 0.891 µM (active)
47 | COc1ccc(-c2onc(C)c2C)cc1S(=O)(=O)NCc1cccs1 | 10.8% | 
48 | COc1cccc(N2CC(NS(=O)(=O)c3ccc(Cl)cc3)CC2=O)c1 (stereo unspecified) | -6.5% | 
49 | COc1cccc(N2CC(NC(=O)/C=C\c3ccccc3)CC2=O)c1 (stereo unspecified) | 3.58% | 
50 | CCOc1ccccc1NC(=O)c1ccc2c(c1)CCN2S(=O)(=O)c1ccc(C)cc1 | -0.363% | 
51 | Cc1ccc(/C=C/C(=O)OCC(=O)NCc2ccc(Cl)cc2)o1 |  | 25.1 µM (active)
52 | CCN1N=C(c2ccccc2)CCC1=O | -0.45% | 
53 | Cc1cccc(C(=O)Nc2ccc(C(=O)N/N=C/c3cccc(C)n3)cc2)c1 | -5.22% | 
54 | COc1cc(N2C(=O)CSC2=S)cc(OC)c1OC | 12.2% | 
55 | CCOc1ccc(S(=O)(=O)N(CC(=O)NCCSCc2ccc(C)cc2)c2ccccc2)cc1 | 7.43% | 
56 | O=C(Nc1ccccc1N1CCOCC1)c1csc2c1CCCC2 | -5.36% | 
57 | CCOc1ccccc1N(CC)C(=O)Nc1cn(C)c(=O)c2ccccc12 | -2.07% | 
58 | Cc1cccc(C(=O)Nc2ccc(-c3nc4ncccc4o3)cc2C)c1 | 14.9% | 
59 | O=C(c1ccco1)N(Cc1nc2ccccc2c(=O)[nH]1)C1CCCC1 | -35.5% | 
60 | Cc1cc(N)n(-c2ccc(S(=O)(=O)N3CCCC3)cc2[N+](=O)[O-])n1 |  | 50.1 µM (active)
61 | COc1ccccc1C1=Nc2cccc3cccc(c23)N1 | -6.48% | 
